Compound activity deposited in PubChem by National Center for Advancing Translational Sciences (NCATS).
Only some compounds are listed: those with a hit (about 1.2% of all), similar ones and a draw of the others.
gsp antagonist – antagonists of gsp mutant (McCune-Albright syndrome). gsp-mutant cells, cAMP HTRF, 30 min. Potency, µM (top dose mostly 76.9 µM), most hits filed as inhibitors. AID 624288. 0.4% of 340,000 active; calls by dose curve; cell line not stated here;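 also: intracellular cAMP measured with PDE inhibitor Ro 20-1724 present during compound exposure; nearly all actives have a fitted effect of over 65% in size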
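Cells, 2000/well, grown 16–24 h in DMEM 10% FBS with 0.5 mg/ml G418, then compounds plus […] (300 uM addition stock), 30 min at 37C. cAMP read by HTRF (cAMP-d2 and anti-cAMP antibody-K in lysis buffer) after 30 min RT.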
Mm-Cpn inhibitor – inhibitors of Methanococcus maripaludis chaperonin TRiC (MmCpn); purified Mm-Cpn ATPase, ADP Transcreener TR-FRET; AID 504842; Potency, µM (top dose mostly 76.9 µM), most hits filed as inhibitors; 0.031% of 330,000 active; also: nearly all actives have a fitted effect of over 80% in size
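Quantitative HTS used 25 nM Mm-CPN and 10 uM ATP in magnesium/KCl Tris buffer, pH 7.4, with 1 mM DTT. Hydrolysis ran 30 min at 37°C; ADP was read by HTRF.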
gsp ag – gsp mutant agonism. gsp mutant cells, cAMP HTRF, 30 min. Potency, µM (titrated, usually from 76.9 µM), actives largely listed as activators. 0.13% of 340,000 active. AID 624287; active = well fitted activation curve with a large enough effect; inconclusive = small, poorly fitted or top-dose-only effect, or another doubt; inactive = no such curve, though single readings can be large or run the other way; cell line not stated here;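 also: phosphodiesterase inhibitor Ro 20-1724 added with compounds to block cAMP breakdown; nearly all actives have a fitted effect of over 60% in size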
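Cells stably selected in G418 were plated at 2000/well, grown 16-24 hr, then given compounds in DMSO with the PDE inhibitor […] (300 uM solution added) for 30 min at 37C; cAMP was read by HTRF.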
RXFP1 antag – RXFP1 (human) relaxin receptor antagonism; AID 1259400; HEK293-RXFP1, relaxin-stimulated cAMP HTRF, 30 min; hits give low values; activity change, negative = inhibition, % at 57.5 µM; 0.59% of 350,000 active;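 active = activity change of -60% or lower, but not beyond a set lower limit; inconclusive = change between -60% and -40%, or beyond the set limit; inactive = change above -40%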
Target sequence (Q9HBX9 whole entry, looked up): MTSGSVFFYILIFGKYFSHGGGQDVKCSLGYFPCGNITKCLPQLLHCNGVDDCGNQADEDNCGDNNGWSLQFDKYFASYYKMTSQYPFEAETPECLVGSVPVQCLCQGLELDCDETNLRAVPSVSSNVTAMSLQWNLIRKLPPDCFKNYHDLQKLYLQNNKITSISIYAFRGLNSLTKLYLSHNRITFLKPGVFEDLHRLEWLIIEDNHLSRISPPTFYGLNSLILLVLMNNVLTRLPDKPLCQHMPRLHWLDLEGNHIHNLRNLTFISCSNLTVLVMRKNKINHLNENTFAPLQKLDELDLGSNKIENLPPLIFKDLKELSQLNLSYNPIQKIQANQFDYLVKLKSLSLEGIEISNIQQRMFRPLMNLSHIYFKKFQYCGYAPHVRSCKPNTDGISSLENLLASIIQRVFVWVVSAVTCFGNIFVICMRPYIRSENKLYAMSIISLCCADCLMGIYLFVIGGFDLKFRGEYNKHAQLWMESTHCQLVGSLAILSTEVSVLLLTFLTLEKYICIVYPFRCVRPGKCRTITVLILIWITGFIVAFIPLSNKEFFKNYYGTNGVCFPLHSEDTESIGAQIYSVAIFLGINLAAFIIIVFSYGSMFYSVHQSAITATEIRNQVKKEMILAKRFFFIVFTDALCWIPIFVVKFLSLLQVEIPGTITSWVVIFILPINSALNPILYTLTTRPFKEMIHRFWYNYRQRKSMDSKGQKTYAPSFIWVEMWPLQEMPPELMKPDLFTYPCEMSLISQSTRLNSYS
CCT modulator – modulators of cytosolic chaperonin (CCT/TRiC) activity; 0.3% of 360,000 active; purified chaperonin ATPase assay, HTRF ADP detection, 30 min; activity change, % (concentration not given with the values), hits read low; in the data active = activity change below about -30%
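ATPase activity: ADP formed was measured by HTRF Transcreener (665/615 nm ratio) after 30 min at 37 deg C with 10 uM ATP. Compounds screened at one 76 uM concentration against 40 or 20 nM TRiC in Tris pH 7.4/KCl/MgCl2/DTT buffer.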
RXFP1 ag – activates the human relaxin receptor RXFP1 | Q9HBX9 | HEK293T-RXFP1 cAMP TR-FRET, 30 min; response scale: percent of porcine relaxin response, buffer zero | Potency, µM (top dose mostly 57.5 µM), usual class: activators | 0.3% of 370,000 active; also: nearly all actives have a fitted effect of over 60% in size
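HEK293 cells stably expressing RXFP1, treated 30 min at 37C with compounds plus PDE4 inhibitor Ro 20174; cAMP measured by HTRF TR-FRET. Normalized to buffer and 29 nM porcine relaxin; EC50 by Hill fit.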
Of the large screens only hits and unclear results are named; the others gave an inactive call; ! = a repeat was not active. Unless noted, calls follow the shape of the dose curve; as a rule, active = well fitted curve in the direction sought with a large enough effect; inconclusive = small, poorly fitted or top-dose-only effect, or another doubt; inactive = no such curve, though single readings can be large; an effect the other way counts as inactive or inconclusive.

O=C(Nc1nc(-c2ccco2)c(-c2ccco2)s1)C1CCC1	RXFP1 antag -61
COc1ccc(OCC(=O)N/N=C2\CCCc3ccccc32)cc1	none
COC(=O)c1cc(C)nc2c1c(=O)nc(SCc1ccccc1Cl)n2C1CC1	RXFP1 antag inconclusive (no result: gsp antagonist, Mm-Cpn inhibitor, gsp ag, CCT modulator)
COc1ccc(-c2cc(C(F)(F)F)nc(SCCC(=O)Nc3ccc(O)cc3)n2)cc1	none (no result: gsp antagonist, Mm-Cpn inhibitor, gsp ag, RXFP1 antag, CCT modulator)
Cc1cccn2c(=O)cc(COc3cccc(NC(=O)c4ccccc4F)c3)nc12	none (no result: gsp antagonist, Mm-Cpn inhibitor, gsp ag, CCT modulator)
CCCC(=O)NC1=C(Cl)C(=O)c2ccccc2C1=O	gsp antagonist 44.7µM, RXFP1 antag inconclusive (no result: Mm-Cpn inhibitor, RXFP1 ag)
Cc1nc(OCC(C)C)c2sc3nc4c(cc3c2n1)COC(C)(C)C4	RXFP1 antag -103
O=C(O)c1cccc(CN2C(=O)S/C(=C/c3cccc([N+](=O)[O-])c3)C2=O)c1	gsp antagonist 20µM, gsp ag inconclusive
Cc1cccc(-n2c(SCC(N)=O)nc3c(c2=O)C2(CCCC2)Cc2ccccc2-3)c1	gsp ag 10µM (no result: RXFP1 antag)
COc1ccc(NC(=O)CN(C)CC(=O)Nc2ccc3c(c2)CCC3)cc1	none
Cn1c(SCC(=O)Nc2ccc(NC(=O)c3ccccc3F)cc2)nnc1-c1ccncc1	gsp antagonist 50.1µM
Cn1nnnc1SCCCNCc1cc(Cl)ccc1OCc1ccc(F)cc1	none (no result: gsp antagonist, Mm-Cpn inhibitor, gsp ag, CCT modulator)
CCCN1CCN(CCCNC(=O)Cn2c(-c3cccs3)cc3ccccc32)CC1	none (no result: gsp antagonist, Mm-Cpn inhibitor, gsp ag, CCT modulator)
Cc1nc2scc(C)n2c(=O)c1S(=O)(=O)N1CCN(c2ccccn2)CC1	RXFP1 ag 25.1µM
Cc1c(C(=O)/C=C/N(C)C)nnn1-c1ccc(Cl)cc1Cl	RXFP1 antag -64
Cc1nn(CC(=O)N2CCN(c3cccc(C(F)(F)F)c3)CC2)c(=O)c2cccn12	gsp ag inconclusive, RXFP1 ag 35.5µM!
Cc1ccc(C(=O)NCCSc2c(C)[nH]c3ccccc23)cc1[N+](=O)[O-]	gsp antagonist 35.5µM
COc1cc(OC)cc(-c2nnc(SCC(=O)N3CCC(C)CC3)o2)c1	none (no result: gsp antagonist, Mm-Cpn inhibitor, gsp ag, CCT modulator)
COc1ccc(OC)c(NC(=O)CN(c2ccccc2OC)S(=O)(=O)c2ccc(C)cc2)c1	none (no result: gsp antagonist, Mm-Cpn inhibitor, gsp ag, RXFP1 antag, CCT modulator)
O=c1cc(-c2ccccc2)nc2nc(SCc3ccccc3)[nH]n12	gsp antagonist 25µM
O=C(O)c1ccc2c3c(cccc13)C(=O)N(c1ccccc1)C2=O	none
O=C(CSc1nnc(-c2ccncc2)o1)Nc1cc(F)ccc1F	CCT modulator -119
CCN(Cc1ccccc1)S(=O)(=O)c1ccc2c(c1)NC(=O)CC(=O)N2	none
CCn1c(=O)cc(OCC(=O)NCc2ccc(F)cc2Cl)c2ccccc21	none (no result: gsp antagonist, Mm-Cpn inhibitor, gsp ag, CCT modulator)
CCC1C(=NO)C(CC)C(c2ccccc2)NC1c1ccccc1 (stereo not given)	gsp antagonist inconclusive, RXFP1 antag -74
CS(=O)(=O)c1cccc(C(=O)OCCCC(=O)c2ccccc2)c1	none (no result: RXFP1 ag)
CCOc1ccc2[nH]cc(C(=O)N3CCN(C4CCCCC4)CC3)c(=O)c2c1	CCT modulator -57 (no result: Mm-Cpn inhibitor, RXFP1 ag)
COc1ccccc1OCC(=O)N/N=C1\CCc2ccccc21	CCT modulator -34
O=c1oc2ccccc2cc1-c1csc(NN=C2CCCC2)n1	none
COc1cccc(C(=O)COc2ccc3c(C)c(Cc4ccccc4)c(=O)oc3c2)c1	none
O=C(Nc1ccc2nn(-c3ccccc3)nc2c1)c1ccc(-c2cccc(Cl)c2)o1	none (no result: gsp antagonist, Mm-Cpn inhibitor, gsp ag, CCT modulator)
COC(=O)[C@@H]1[C@@H](C#N)C2(c3ccccc3-c3ccccc32)N(c2ccc(Cl)cc2)N1C#N	RXFP1 antag -72.9
CCCCCN(C(=O)COC(=O)COc1c(C)cc(C)cc1C)c1c(N)n(CCCC)c(=O)[nH]c1=O	RXFP1 antag -68.9
CCCc1nc(SCC(=O)N2CCC(Cc3ccccc3)CC2)c2c(=O)n(C)c(=O)n(C)c2n1	gsp antagonist 25.1µM, gsp ag inconclusive
COc1cc(C(=O)NCCSc2c(C)[nH]c3ccccc23)cc(OC)c1OC	none (no result: gsp antagonist, Mm-Cpn inhibitor, gsp ag, CCT modulator)
O=C1Nc2ccccc2/C1=C\C(=O)c1ccccc1	gsp ag inconclusive, RXFP1 antag inconclusive
O=C(C1CCCN(S(=O)(=O)c2cccc3nsnc23)C1)N1CCN(c2ccccc2Cl)CC1 (stereo not given)	none (no result: gsp antagonist, Mm-Cpn inhibitor, gsp ag, RXFP1 antag, CCT modulator)
COc1ccc(-c2nnc(C3CCN(C(=O)c4ccccc4F)CC3)o2)cc1	none (no result: gsp antagonist, Mm-Cpn inhibitor, gsp ag, CCT modulator)
O=C1CCCC/C1=C\Nc1ccccc1C(=O)O	none
C[C@]1(Cn2ccnn2)[C@H](C(=O)O)N2C(=O)C[C@H]2S1(=O)=O	none (no result: gsp antagonist, Mm-Cpn inhibitor, gsp ag, CCT modulator, RXFP1 ag)
CCc1ccc(/C=C/C(=O)c2ccc(N3CCOCC3)cc2)cc1	RXFP1 antag -92
COC(=O)c1ccc(C(=O)OC)c(NC(=O)c2cnn3c(C(F)F)cc(-c4ccccc4)nc23)c1	none (no result: gsp antagonist, Mm-Cpn inhibitor, gsp ag, CCT modulator)
O=C(c1cc(Cl)nc2ccccc12)N1CCN(S(=O)(=O)c2cccc(C(F)(F)F)c2)CC1	RXFP1 antag -77.2
